Source: PubChem BioAssay AID1159580 (chemical genetic matrix, 2015)
Several values for one entry are separate records, joined by “and”; a condition that tells them apart may be missing. Identical values can stand only once. The campaign covered roughly 5,500 compounds. About 2,000 (36%) were called active. Another 18% or so got no clear call; they are omitted. Rule as the data show it: active = normalized growth mostly below about 0.91 (no sharp cut-off); inconclusive = no clear call, values can overlap the other calls; inactive = mostly above about 0.92. Some of the results follow.

Assay: chemical genetic growth profiling, strain panel (AID 1159580);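 also: tested at 20 µM; growth read once vehicle control cultures reached saturation at 30 °C; 1 = growth at the plate median or of vehicle wells; lower values mean less growth of the strain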
Settings: S. cerevisiae deletion strains, growth OD

Measured: normalized growth

CCOC(=O)c1c(C)cc(O)cc1O
0.787 (active) and 0.917 (inactive): locus YJL095W, strain BCK1, stronger effect = lower value
active: locus YAL030W, strain snc1, stronger effect = lower value 0.928 | locus YBR009C, strain hhf1, stronger effect = lower value 0.896 | locus YBR231C, strain swc5, stronger effect = lower value 0.897 | locus YCL011C, strain gbp2, stronger effect = lower value 0.891 | locus YDL134C, strain PPH21, stronger effect = lower value 0.874 | locus YDL185W, strain tfp1, stronger effect = lower value 0.896 | locus YDL192W, strain arf1, stronger effect = lower value 0.896 | locus YDR001C, strain nth1, stronger effect = lower value 0.909 | locus YDR101C, strain arx1, stronger effect = lower value 0.915 | locus YDR318W, strain mcm21, stronger effect = lower value 0.893 | locus YDR388W, stronger effect = lower value 0.916 | locus YDR502C, strain sam2, stronger effect = lower value 0.844 | locus YER015W, strain faa2, stronger effect = lower value 0.924 | locus YER110C, stronger effect = lower value 0.882 | locus YER155C, strain BEM2 (second series), stronger effect = lower value 0.857 | locus YGL078C, strain dbp3, stronger effect = lower value 0.912 | locus YGL086W, strain mad1, stronger effect = lower value 0.883 | locus YGL240W, strain doc1, stronger effect = lower value 0.887 | locus YGL248W, strain PDE1, stronger effect = lower value 0.877 | locus YGR135W, strain pre9, stronger effect = lower value 0.823 | locus YHR027C, strain rpn1, stronger effect = lower value 0.917 | locus YHR079C, strain IRE1 (second series), stronger effect = lower value 0.919 | locus YHR094C, strain hxt1, stronger effect = lower value 0.919 | locus YHR142W, strain chs7, stronger effect = lower value 0.866 | locus YHR200W, strain rpn10, stronger effect = lower value 0.864 | locus YIR030C, strain dcg1, stronger effect = lower value 0.913 | locus YJL095W, strain BCK1 (second series), stronger effect = lower value 0.917 | locus YJL164C, strain tpk1, stronger effect = lower value 0.903 | locus YJL168C, strain set2, stronger effect = lower value 0.931
inactive: locus YAL021C, strain ccr4, stronger effect = lower value 0.924 | locus YAL026C, strain drs2, stronger effect = lower value 0.946 | locus YBL061C, strain skt5, stronger effect = lower value 0.94 | locus YBR021W, strain FUR4, stronger effect = lower value 1.01 | locus YBR023C, strain chs3, stronger effect = lower value 0.922 | locus YBR171W, strain sec66, stronger effect = lower value 0.904 | locus YBR229C, strain ROT2, stronger effect = lower value 0.941 | locus YBR279W, strain paf1, stronger effect = lower value 0.947 | locus YCL016C, strain dcc1, stronger effect = lower value 0.921 | locus YCL029C, strain bik1, stronger effect = lower value 0.92 | locus YCL069W, strain vba3, stronger effect = lower value 0.939 | locus YCR088W, strain abp1, stronger effect = lower value 0.934 | locus YDL005C, strain med2, stronger effect = lower value 0.921 | locus YDL035C, strain GPR1, stronger effect = lower value 0.973 | locus YDL040C, strain nat1, stronger effect = lower value 0.94 | locus YDL074C, strain BRE1, stronger effect = lower value 0.923 | locus YDL101C, strain DUN1, stronger effect = lower value 0.917 | locus YDR069C, strain doa4, stronger effect = lower value 0.916 | locus YDR137W, strain rgp1, stronger effect = lower value 0.905 | locus YDR159W, strain sac3, stronger effect = lower value 0.887 | locus YDR162C, strain NBP2, stronger effect = lower value 0.87 | locus YDR195W, strain ref2 0.981 | locus YDR297W, strain sur2, stronger effect = lower value 0.93 | locus YDR334W, strain swr1, stronger effect = lower value 0.922 | locus YDR335W, strain msn5, stronger effect = lower value 0.935 | locus YDR392W, strain spt3, stronger effect = lower value 0.831 | locus YEL003W, strain gim4, stronger effect = lower value 0.947 | locus YEL037C, strain rad23, stronger effect = lower value 0.937 | locus YEL061C, strain CIN8 (second series), stronger effect = lower value 0.937 | locus YER016W, strain bim1, stronger effect = lower value 0.946 | locus YER111C, strain swi4, stronger effect = lower value 0.937 | locus YER155C, strain BEM2, stronger effect = lower value 0.927 | locus YER167W, strain BCK2, stronger effect = lower value 0.941 | locus YFR010W, strain ubp6, stronger effect = lower value 0.92 | locus YGL167C, strain pmr1, stronger effect = lower value 0.922 | locus YGL173C, strain kem1, stronger effect = lower value 0.928 | locus YGL227W, strain vid30, stronger effect = lower value 0.937 | locus YGL253W, strain hxk2, stronger effect = lower value 0.918 | locus YGR252W, strain gcn5, stronger effect = lower value 0.937 | locus YHR013C, strain ard1, stronger effect = lower value 0.941 | locus YHR030C, strain SLT2, stronger effect = lower value 0.93 | locus YHR079C, strain IRE1, stronger effect = lower value 0.918 | locus YHR129C, strain ARP1, stronger effect = lower value 0.924 | locus YIL066C, strain RNR3, stronger effect = lower value 0.951 | locus YIL073C, strain SPO22, stronger effect = lower value 0.888 | locus YIL125W, strain kgd1, stronger effect = lower value 0.945 | locus YJL092W, strain hpr5, stronger effect = lower value 0.923 | locus YJL115W, strain asf1, stronger effect = lower value 0.939 | locus YJL129C, strain trk1, stronger effect = lower value 0.929 | locus YJL134W, strain LCB3, stronger effect = lower value 0.931 | locus YJL154C, strain vps35, stronger effect = lower value 0.922 | locus YJL166W, strain qcr8, stronger effect = lower value 0.908 | locus YJL187C, strain SWE1 (second series), stronger effect = lower value 0.878 | locus YJL187C, strain SWE1, stronger effect = lower value 0.931 | locus YJR043C, strain POL32, stronger effect = lower value 0.965
